# Screening results: PubChem, National Center for Advancing Translational Sciences (NCATS)
# HepG2 tox – HepG2 cytotoxicity, counter-screen for TGF-b inhibitors; HepG2 CAGA-GFP viability, ATP luminescence, 18 h; Potency, µM (highest dose often 46.1 µM), actives largely listed as cytotoxic; actives 0.76% (n = 410,000)
#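 HepG2 CAGA-GFP cells (1000/well, DMEM with 1% FBS) received compound, then TGF-beta at 500 pg/mL final, and were incubated 18 hours at 37 degrees C. Viability was read by CellTiter-Glo luminescence. Media-only wells were set as complete cell-killing and DMSO as no toxicity.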
# TGFb SMAD3 inh – inhibitors of TGF-b signaling; HepG2 CAGA-GFP TGF-b/SMAD3 reporter, GFP fluorescence, 18 h; TGF-beta stimulated, 500 pg/mL final; Potency, µM (highest dose often 46.1 µM), most hits filed as inhibitors; actives 1.2% (n = 410,000); note: nearly all actives have a fitted effect of over 65% in size
#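 Using HEPG2 CAGA-GFP reporter cells at 1000 cells/well, we pinned test compounds, stimulated with recombinant TGF-beta (500 pg/mL final) and measured total well GFP after 18 h.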
# TDP1 cell noCPT – qHTS for Inhibitors of human tyrosyl-DNA phosphodiesterase 1 (TDP1): qHTS in cells in absence of CPT. DT40 Tdp1-/- hTDP1 cells, no CPT, ATP luminescence, 48 h. actives 15% (n = 420,000). Potency, µM (top dose mostly 46.2 µM), hits mostly inhibitors. AID 686978, 2013; note: nearly all actives have a fitted effect of over 55% in size
#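 Growth kinetics read by CellTiter-Glo luminescence after ≥48 hr at 37 °C. Cells: DT40 Tdp1-/- stably carrying human TDP1, 400 per well, compound exposure in the absence of CPT (DMSO vehicle).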
# HT1080 IDH1KD tx – kills HT-1080 cells with IDH1 knockdown; HT-1080 IDH1 knockdown viability, ATP luminescence, 48 h; Potency, µM (doses to about 46.1 µM), usual class: cytotoxic; actives 2% (n = 360,000)
#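 Cytotoxicity counter-line: IDH1KD HT-1080, 48 h, CellTiter-Glo. Curves classed by r2, magnitude and activity.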
# HT1080-NT tox – kills 2HG-producing HT-1080-NT fibrosarcoma cells | HT-1080-NT fibrosarcoma viability, CellTiter-Glo ATP luminescence, 48 h | Potency, µM (highest dose often 46.1 µM), most hits filed as cytotoxic | actives 1.6% (n = 360,000);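 note: NT is the 2HG producing partner of a matched IDH1 knockdown line; nearly all actives have a fitted effect of over 55% in size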
#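 Read-out is CellTiter-Glo luminescence after 10 minutes at room temperature, following 48 hours' compound treatment of HT-1080-NT cells (750 cells/well, RPMI, 5% FBS, 37 degrees C).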
# DT40 TDP1 CPT – DT40-hTDP1 cell growth loss with CPT. actives 12% (n = 420,000). Potency, µM (doses to about 46.2 µM), most hits filed as inhibitors. AID 686979. chicken DT40 Tdp1-/-;hTDP1 cells + 20 nM CPT, ATP luminescence, 48 h; note: nearly all actives have a fitted effect of over 55% in size
#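 Cell growth measured by CellTiter-Glo luminescence after a minimum 48 h, 37 C compound exposure with 20 nM CPT in Tdp1-knockout DT40 cells stably expressing hTDP1, seeded 400/well; qHTS titration format.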
# A number is an active result; - = inactive; ? = inconclusive; . = not tested or not shown; ! = repeats disagree; [ ] = dose if it differs, or a comment. Rows were chosen to be rich in hits. Some 17% of all compounds tested hit in one or more screens of this group. Calls come from the whole dose curve; as a rule, active = well fitted curve in the direction sought with a large enough effect; inconclusive = small, poorly fitted or top-dose-only effect, or another doubt; inactive = no such curve, though single readings can be large; an effect the other way counts as inactive or inconclusive.
SMILES,HepG2 tox,TGFb SMAD3 inh,TDP1 cell noCPT,HT1080 IDH1KD tx,HT1080-NT tox,DT40 TDP1 CPT
Cn1nc(-c2ccccc2)c(CSc2ccccc2Cl)c1Cl,-,-,10µM,?,?,?
CC(=O)Nc1ccc(/C=C/c2nc3ccccc3[nH]c2=O)cc1,-,-,-,-,-,-
COc1cccc(NC(=O)CSc2nn3c(=O)c(C)nnc3s2)c1,-,-,-,-,-,-
COc1ccccc1-n1cc(-c2ccccc2)c2c(=S)nc[nH]c21,-,-,?,?,-,-
CN(Cc1cccnc1)C(=O)c1cc(COc2ccc3c(c2)CCCC3)on1,-,?,?,-,-,?
Cc1ccccc1Oc1ccccc1N,-,-,-,-,-,-
CCN1C(=O)c2ccccc2S(=O)c2ccc(C(=O)NCc3ccc(C)cc3)cc21 (configuration not stated),-,?,-,.,.,-
Cc1ccc(C)c(Nc2nc3c(S(=O)(=O)c4ccc(Br)cc4)nnn3c3ccsc23)c1,-,?,21µM,.,.,18µM
COc1cc(OC)c(OC)cc1/C=C/c1ccc2ccccc2[n+]1C,-,-,0.71µM,.,.,0.89µM
Cc1noc(C)c1NC(=O)Nc1cccc2c1O[C@H](CN(C)C(=O)NC(C)C)[C@@H](C)CN([C@H](C)CO)C2=O,-,-,-,-,-,-
Cc1ccccc1CSc1ncc(Cl)c(C(=O)Nc2nc3ccc(F)cc3s2)n1,-,?,?,.,.,?
CC(I)CCC(C)[n+]1cccc(I)c1 (configuration not stated),-,-,-,.,.,-
COc1cc(/C=C/C(=O)O)cc(S(=O)(=O)Nc2ccccc2Cl)c1OC,-,-,-,-,-,-
COc1cc(-c2nnc3sc(-c4cccs4)nn23)cc(OC)c1OC,-,-,12µM,-,-,?
COc1ccc(S(=O)(=O)NCC2CCCO2)cc1NC(=O)c1ccccc1F (configuration not stated),-,-,-,?,?,-
CCCN1C(=O)C(=O)c2cc(C)ccc21,-,-,3.26µM,?,?,2.06µM
COc1cccc(/C=C/C(=O)c2ccc(NS(=O)(=O)c3ccc(C)cc3)cc2)c1,-,?,20.6µM,?,?,18.4µM
Cc1ccc(NC(=O)CCCn2c3ccccc3c(=O)c3cc(C)ccc32)c(Br)c1,-,-,15µM,.,.,?
Cc1ccc(-n2c(SCC(=O)Nc3cccc(S(N)(=O)=O)c3)nc3ccccc32)cc1,-,?,?,?,-,18.4µM
COc1cc(NC(=O)Nc2nc(C(N)CCc3ccccc3)cs2)cc(OC)c1OC (configuration not stated),-,?,7.3µM,?,18µM,?
Cc1ccc(/C=C2\SC(=S)N(CCCC(=O)NC3CCCC3)C2=O)cc1,-,-,18.4µM,-,-,-
CCOC(=O)c1cc(C)n(CC2CCC(C(=O)Nc3ccc(Cl)cc3)CC2)c1C (configuration not stated),-,8.91µM,11.6µM,.,.,18.4µM
COc1ccc(OC)c(C2CC(=O)c3c([nH]c(C(=O)OC(C)C)c3C)C2)c1 (configuration not stated),-,-,0.82µM,3.3µM,5.8µM,0.82µM
CN(Cc1ccc(F)cc1)S(=O)(=O)c1nnc(NC(=O)c2ccc(F)cc2)s1,-,?,15µM,.,.,?
CC(=O)OCC(=O)[C@@]1(O)CC[C@H]2[C@@H]3CCC4=CC(=O)CC[C@]4(C)C3=CC[C@@]21C,.,.,-,.,.,-
SMILES,HepG2 tox,TGFb SMAD3 inh,TDP1 cell noCPT,HT1080 IDH1KD tx,HT1080-NT tox,DT40 TDP1 CPT
Cc1ccc(S(=O)(=O)N2CCC(c3ccncc3)CC2)c(C)c1,-,?,10.3µM,.,.,20.6µM
O=C(CSc1nnc(-c2cccnc2)s1)Nc1ccnc2ccccc12,-,-,0.517µM,?,-,1.16µM
COc1ccc(/C=N\NC(=O)c2ccc(F)cc2)cc1COc1ccccc1C(N)=O,-,?,?,-,-,-
COCCn1c(SCC(=O)c2ccc(C)cc2)nc2cc(C(=O)NC3CCCC3)ccc2c1=O,-,-,-,.,.,-
CCOc1ccc(CNC(=O)C2CCCN(c3nn4cc(-c5ccc(F)cc5)nc4s3)C2)cc1 (configuration not stated),-,?,23µM,.,.,21µM
CC(C)C(C(=O)NC1CCCC1)N(CC1CCCO1)C(=O)CNS(=O)(=O)c1ccccc1 (configuration not stated),-,-,-,-,-,-
O=S(=O)(NNc1ncc(C(F)(F)F)cc1Cl)c1ccccc1,-,-,?,?,?,16µM
Cc1ccc(CCC(=O)Nc2ncc(Cc3cccc(Cl)c3Cl)s2)o1,-,?,0.016µM,?,0.73µM,0.023µM
CC(CC12CC3CC(CC(C3)C1)C2)NCc1ccccc1O (configuration not stated),15.8µM,17.8µM,16.4µM,-,-,14.6µM
Cc1cccc(NS(=O)(=O)c2nnc(NC(=O)C3CCCCC3)s2)c1,-,?,?,-,-,?
COc1ccc(-n2c(=O)c(C)nc3cnc(N4CCNCC4)nc32)cc1,.,.,-,.,.,-
O=S(=O)(c1ccccc1)N1N=C(c2cccs2)CC1c1cccc(O)c1 (configuration not stated),-,-,16µM,-,-,?
O=[N+]([O-])c1ccc2nc(NS(=O)(=O)c3ccccc3[N+](=O)[O-])sc2c1,-,-,-,-,-,-
COc1ccc(Cc2c3cc(OC)c(OC)cc3cc[n+]2C)cc1OC,-,-,-,-,-,-
COc1ccc(S(=O)(=O)Nc2ccc(C)cc2)cc1N(C)S(=O)(=O)c1ccc(Cl)cc1,-,?,18µM,-,?,23µM
Cc1cccc(CNC(=O)C2CCN(c3nc4ccc(Cl)cc4[nH]3)CC2)c1,-,-,?,.,.,?
CCOc1ccccc1N(CC(=O)Nc1ccccc1)S(=O)(=O)c1ccccc1,-,-,26µM,-,-,?
Clc1cccc(-c2nc3c4ccccc4ccn3c2CC2CCCCC2)c1,-,-,?,-,-,?
O=C(NCc1ccc(F)cc1)c1cc(C2CCCCN2C(=O)c2ccc3c(c2)CCO3)on1 (configuration not stated),-,-,18.4µM,-,-,18.4µM
Cc1cccc(-n2c(SCC(=O)N3CCCC3)nc3n[nH]c(C)c3c2=N)c1,-,-,?,-,-[9.24 µM],?
COc1ccc2cc(C(=O)C3CCCN(C(=O)c4ccnn4C)C3)ccc2c1 (configuration not stated),-,?,15µM,-,-,26µM
O=C(c1cc(S(=O)(=O)N2CCOCC2)ccc1Cl)N1CCC(Cc2ccccc2)CC1,-,?,?,-,-,?
